From PubChem BioAssay AID504332 (National Center for Advancing Translational Sciences (NCATS), 2011)
Screen size: about 350,000 compounds; about 31,000 (8.9%) were called active. Not shown: some 15% with an inconclusive outcome. Calls follow the shape of the dose curve; as a rule, active = well fitted inhibition curve with a large enough effect; inconclusive = small, poorly fitted or top-dose-only effect; inactive = no such curve, though single readings can be large or run the other way. The full list was thinned out, with actives kept by preference.

Each molecule was assayed against Histone-lysine N-methyltransferase EHMT2 (Homo sapiens) (UniProt Q96KQ7) (assay: qHTS Assay for Inhibitors of Histone Lysine Methyltransferase G9a). Details: G9a H3K9 monomethylation, AlphaScreen, 2 h; series mostly up to 59 µM.
Chain of Histone-lysine N-methyltransferase EHMT2 (Homo sapiens) (Q96KQ7 913-1193 limits assumed): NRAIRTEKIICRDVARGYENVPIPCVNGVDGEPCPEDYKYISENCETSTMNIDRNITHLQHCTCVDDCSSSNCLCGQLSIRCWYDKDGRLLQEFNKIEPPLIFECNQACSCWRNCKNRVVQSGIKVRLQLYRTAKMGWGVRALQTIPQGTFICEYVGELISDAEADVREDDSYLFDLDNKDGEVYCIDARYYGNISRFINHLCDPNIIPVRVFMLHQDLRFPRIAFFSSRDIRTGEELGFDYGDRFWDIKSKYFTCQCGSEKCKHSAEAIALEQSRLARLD
In short: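 Enzyme 20 nM + cpd, 15 min RT; add b-H3K9 pep 500 nM / SAM 20 uM; 2 h RT; anti-H3K9me1 Ab 0.5 ug/mL + SA donor / anti-rabbit acceptor beads 20 ug/mL each, 10 min; AlphaScreen read.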
% is scaled to controls: 0 for no effect and ±100 for the full control effect; potency is read from the fitted curve at half-maximal effect.
Also: nearly all actives have a fitted effect of over 75% in size.

Potency, inactive:
COC(=O)c1ccc(NC(=O)CSc2nnc(C3CC3)n2C)cc1
COc1ccc(C(=O)CC(=O)c2ccc(C)cc2)c(O)c1
NC(=O)C1CCN(C2OC(=O)c3ccccc32)CC1 (stereo unspecified)
CCC(=O)Nc1cccc(NC(=O)CSc2nnc(-c3ccc(NS(C)(=O)=O)cc3)n2C)c1
COc1ccc(COCC(O)CN2CCC(C(N)=O)CC2)cc1 (stereo unspecified)
Cc1cccc(C)c1NC(=O)CSc1nc2c([nH]1)c(=O)n(C)c(=O)n2C
O=C(OCc1nc2ccccc2[nH]1)C1CCCCC1
Cc1sc(NC(=O)c2ccc3ncsc3c2)c(C(N)=O)c1C
CCOc1ccccc1CNC(=O)c1ccc2c(c1)nc1n2CCC(C)C1 (stereo unspecified)
Cc1cc2c(cc3c(SCc4nc(-c5ccccc5)oc4C)nnc(C)n32)o1
CCCN(CCC)CCCNC(=O)Cn1cc2c(n1)-c1c(oc(C(=O)N3CCCC3)c1C)CC2
CCOC(=O)c1ccc(N2C(=O)CC(N3CC(C)OC(C)C3)C2=O)cc1 (stereo unspecified)
O=C(O)c1ccc(/C=N/NC(=O)c2ccc(Br)cc2)cc1
Cc1nc2c(c(C)nn2-c2ccccc2)c(C)c1CCC(=O)NCCc1ccc(Cl)cc1
CCN(C(=O)CSc1nnnn1-c1ccccc1OC)C1CCS(=O)(=O)C1 (stereo unspecified)
CCCOc1ccc(C(=O)Nc2ccc3oc(-c4cccc(Cl)c4Cl)nc3c2)cc1
Cn1c(=O)n(C)c2cc(S(=O)(=O)Nc3ccc(F)cc3)ccc21
Cc1ccc(CNC(=O)COc2ccc3c(c2)CCC3)cc1
CCC(C)n1c(-c2cc(OC)c(OC)c(OC)c2)nc2nc3ccccc3nc21 (stereo unspecified)
CCSc1ncc(Cl)c(C(=O)Nc2cc(C)ccc2C)n1
CC(=O)NC(Cc1c[nH]c2ccccc12)C(=O)NCCc1ccccc1 (stereo unspecified)
O=C(CCn1c(=O)[nH]c2ccccc2c1=O)NCCCN1CCN(c2cccc(Cl)c2)CC1
CCCC(=O)Nc1cc(C(=O)NCc2ccc(OC)cc2)ccc1S(=O)(=O)c1ccc(Cl)cc1
CC1CCCC(NC(=O)COC(=O)[C@@H]2CC(O)CN2S(=O)(=O)c2ccc3c(c2)OCCO3)C1C (stereo partly specified)
O=C(O)/C=C/c1ccc(OCCCF)cc1
CCCCc1nn2c(=O)cc(COC(=O)c3ccc(NC(=O)c4ccccc4C)cc3)nc2s1
O=C(Nc1cccnc1)c1cc([N+](=O)[O-])ccc1Cl
CCOc1cc(C2c3c(-c4ccc(Br)cc4)n[nH]c3C(=O)N2c2ccc(Cl)cc2)ccc1O (stereo unspecified)
NS(=O)(=O)c1ccc2nc(NC(=O)C3=COCCO3)sc2c1
Cc1ccc(S(=O)(=O)N(CCCN(C)C)Cc2ccc3c(c2)OCO3)cc1
Cn1c(=O)c(C(=O)O)nn(-c2ccccc2)c1=O
CCN(Cc1ccccc1)S(=O)(=O)c1ccc2c(c1)CCCN2C(C)=O
COCCNC(=O)c1ccc2c(c1)N(Cc1cccc(Cl)c1)C(=O)c1ccccc1S2(=O)=O
Cc1cccn2c(=O)c3cc(C(=O)NC4CCCCC4)sc3nc12
C=CCn1c(SCc2cccc(F)c2)nc2cc(C(=O)N3CCC(C(N)=O)CC3)ccc2c1=O
CCNC(=S)Nc1ccc(OC(F)(F)F)cc1
Cc1ccc(C)c(NC(=O)CCC(=O)NNC(=O)c2cccs2)c1
CC(C)CN(C(=O)c1ccc2c(c1)OCO2)C1CCS(=O)(=O)C1 (stereo unspecified)
CCOc1ccc(NC(=O)c2cc3c(=O)n(Cc4cccs4)ccc3nc2C)cc1
O=C(CNC(=O)c1ccccc1Br)NNC(=O)c1cccs1
CCCCOC(=O)c1ccc(N2C(=O)CC(N3CCN(C/C=C/c4ccccc4)CC3)C2=O)cc1 (stereo unspecified)
COc1ccc(-c2nc3ccc(C(=O)NCc4ccc(C)cc4)cc3nc2-c2ccc(OC)cc2)cc1
CCN1CCN(CCCNC(=O)c2ccc3c(c2)sc2nc(-c4ccc(OC)cc4)cn23)CC1
CCc1ccc(CNCc2c(C(=O)O)n(Cc3ccc(F)cc3Cl)c3cc(OC)ccc23)cc1
Cc1cnc(NC(=O)c2ccc(Cl)nc2)s1
Cc1cccc2c1-c1sc(C(=O)Nc3ccc(F)cc3F)cc1CO2
O=S(=O)(c1ccc(Br)cc1)c1nnn2c1nc(N1CCOCC1)c1sccc12
CCOC(=O)c1ccc(NC(=O)c2nc(SCc3ccc(F)cc3)ncc2Cl)cc1
O=C(Nc1cccc(Br)c1)c1ccc2snnc2c1
CCOc1ccc(CNCc2c(C(=O)O)c(C)n(Cc3cccc(OC)c3)c2C)cc1OC
O=C1N/C(=N\N=C\c2ccco2)SC1Cc1ccc(F)cc1 (stereo unspecified)
CCCOc1cccc(C(=O)Nc2cccc(NC(=O)c3ccc(C(C)(C)C)cc3)c2)c1
O=S(=O)(c1ccccc1)c1nc(-c2ccccc2)oc1NCCCN1CCOCC1
O=c1[nH]c2ccc(S(=O)(=O)N3CCCC3)cc2[nH]1
C=CCn1c(SCC(=O)NCC2CCCO2)nc2sc(C)c(C)c2c1=O (stereo unspecified)
O=C(Nc1ccccc1)OCc1cc(-c2ccc(Cl)cc2)on1
Cn1cc(S(=O)(=O)N2CCCCCC2)cc1C(=O)N1CCN(c2ccc(F)cc2)CC1
COc1ccc(OC)c(NC(=O)CCN2CCC(C)CC2)c1
NC(=O)c1cc(S(=O)(=O)NCCCc2ccco2)cs1
CN(CCc1ccccn1)C1CCCN(S(=O)(=O)c2ccccc2Cl)C1 (stereo unspecified)

Potency, active:
CN(C)c1ccc(/C=N/NC(=O)c2ccc(Cn3cc(Br)cn3)o2)cc1 39.8 µM
CCOc1ccccc1N1CCN(C(=O)c2ccc3[nH]c(C)c(C)c3c2)CC1 79.4 µM
C=CCn1c(CSc2nc3ccccc3s2)nnc1SCC(=O)NCc1ccco1 44.7 µM
CCCCn1c(N)c(N(CC(C)C)C(=O)c2ccc(-n3c(C)ccc3C)cc2)c(=O)[nH]c1=O 56.2 µM
O=C(/C=C/c1ccco1)NC(=S)N1CCCCC1 70.8 µM
O=C(O)c1cccc(S(=O)(=O)Nc2ccc(O)cc2Sc2nc3ccccc3s2)c1 7.94 µM
Cc1cc(=O)n(C)c(=O)n1CCCNc1ccccc1 15.8 µM
COc1ccccc1NC(=O)C1=C(C)NC2=C(C(=O)CCC2)C1c1ccc(C)o1 (stereo unspecified) 50.1 µM
CCOC(=O)c1cc2c(n(-c3ccc(C)cc3)c1=O)CCCC2=O 17.8 µM
NCCCC[C@@H]1NC(=O)[C@H](CCC(=O)O)NC(=O)c2cc([N+](=O)[O-])cc(I)c2NCC[C@@H](C(N)=O)NC1=O 14.1 µM
CN(C(=O)c1ccccn1)c1nnc(-c2ccccn2)s1 70.8 µM
CCc1ccc2ncc(C(=O)c3ccccc3)c(N3CCOCC3)c2c1 56.2 µM
S=C(NN=C1CCN(Cc2ccccc2)CC1)NC1CCCCC1 50.1 µM
CCN(CC)CCn1c(=S)[nH]c2ncccc2c1=O 15.8 µM
N#CCC(=O)NC(=O)NCC1CC1 39.8 µM
CCOC(=O)CSc1nnc(NC(=O)C2CC(=O)N(c3ccc(F)cc3)C2)s1 (stereo unspecified) 63.1 µM
O=C(Nc1cccc(S(=O)(=O)N2CCCCC2)c1)c1ccc2c(c1)OCO2 1 µM
CCOC(=O)C(Cc1ccc(N)cc1)N1C(=O)c2ccccc2C1=O (stereo unspecified) 50.1 µM
CCN1CCN(c2ccc(S(=O)(=O)N3CCCCC3)cc2NC(=O)c2cccc(NC(C)=O)c2)CC1 50.1 µM

activity, negative = inhibition, inactive:
CCOCCCNCc1cc(Br)ccc1OCC 1.6% [at 12.7 µM]
O=C(NCC1CCCO1)c1cc2c(s1)CCCC2 (stereo unspecified) 29.8% [at 12.7 µM]
O=C1[C@H]2[C@@H](c3ccc(Cl)cc3)N3C(=O)N(c4cccc(F)c4)C(=O)[C@@]3(Cc3ccccc3)[C@H]2C(=O)N1C1CCCCC1 -8.78% [at 2.33 µM]
CCN(CC)S(=O)(=O)c1ccc2nc(COC(=O)c3n[nH]c4ccccc34)[nH]c2c1 12.7% [at 12.7 µM]
CC(=O)N1CCc2c(sc(NC(=O)CCS(=O)(=O)c3ccccc3)c2C#N)C1 2.65% [at 102 µM]
CCOC(=O)C1=C(COC(=O)[C@H](C)NS(=O)(=O)c2ccccc2F)NC(=O)NC1C (stereo partly specified) 20.6% [at 2.33 µM]
COc1ccc(S(=O)(=O)NCc2ccc(C(=O)N(C)Cc3ccco3)cc2)cc1 -7.57% [at 102 µM]
COc1ccc(CNC(=O)C(Cc2ccccc2)n2cccc2)cc1 (stereo unspecified) -36.8% [at 102 µM]
C=CCn1c2ccccc2c2nnc(SC(CC)C(=O)Nc3nc(C)c(C(=O)OCC)s3)nc21 (stereo unspecified) 6.8% [at 102 µM]
CCOC(=O)c1c(CNCc2ccccc2F)c2sc(C)cc2n1C 12% [at 12.7 µM]
O=C(NC1CCCCCC1)C1CCN(C(=O)c2ccc(Cl)cc2)CC1 6.11% [at 12.7 µM]
Cc1onc(-c2ccccc2)c1C(=O)Nc1ccccc1C#N 14.5% [at 102 µM]
CN(C(=O)C1CCN(c2ncnc3c2nc2n3CCCCC2)CC1)C1CCCCC1 5.93% [at 102 µM]
Cc1ccc(C2CC(c3cccc(C)c3)n3nc(N)nc3N2)cc1 (stereo unspecified) 11.8% [at 102 µM]
CC(C)(C)OC(=O)N[C@H](C(=O)OC(C)(C)C)c1ccc(Br)cc1 2.34% [at 0.501 µM]
Cc1sc2ncnc(N3CCC(C(=O)Nc4ccc(F)cc4Cl)CC3)c2c1C -22.6% [at 12.7 µM]
O=C(c1cccc(F)c1)N1CCC2(CC1)CCN(c1ccccc1)CC2 -4.3% [at 12.7 µM]
